According to the supplement of paper PMC8285479:
Where a name gives a salt, the structure may show the parent alone. ± gives the standard deviation of the averaged measurements. Over roughly 1,900 compounds, “normalised cell viability (NPI; 0 = phenylarsine oxide control, 1 = DMSO control)” has its median near 1; the lowest 2% begin near 0.039. The sample as a whole holds a higher share of the lowest values than the screen did.

Tested on: NCI-H1944
Assay: normalised cell viability (NPI; 0 = phenylarsine oxide control, 1 = DMSO control) (fraction of DMSO control); NCI-H1944 is a non-small cell lung cancer line; higher = more viable cells (less compound toxicity)
Details: 6 days
[1] = glucocorticoid arm: hydrocortisone 2.75 uM co-treatment, compound 1 µM
[2] = glucocorticoid arm: hydrocortisone 2.75 uM co-treatment, compound 5 µM
[3] = glucocorticoid arm: hydrocortisone 2.75 uM pre-treated 2 days and continued, compound 1 µM
[4] = glucocorticoid arm: hydrocortisone 2.75 uM pre-treated 2 days and continued, compound 5 µM
[5] = glucocorticoid arm: vehicle, compound 1 µM
[6] = glucocorticoid arm: vehicle, compound 5 µM
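Also: CTB read-out in 384-well plates, triplicate wells, NPI normalised per plate against 1 µM phenylarsine oxide (0) and 0.1% DMSO (1) controls.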

| Structure (SMILES) | normalised cell viability [1] | normalised cell viability [2] | normalised cell viability [3] | normalised cell viability [4] | normalised cell viability [5] | normalised cell viability [6] |
| --- | --- | --- | --- | --- | --- | --- |
| C[C@@H](Oc1ccc(Oc2cnc3ccc(Cl)cc3n2)cc1)C(=O)O | 1.004 ± 0.0098 | 0.88 ± 0.023 | 0.858 ± 0.29 | 1.05 ± 0.015 | 1.027 ± 0.0058 | 0.522 ± 0.054 |
| CNCC[C@@H](Oc1ccc(C(F)(F)F)cc1)c1ccccc1 [R-(-)-Fluoxetine hydrochloride] | 0.999 ± 0.011 | 0.92 ± 0.014 | 1.013 ± 0.0058 | 1.02 ± 0.029 | 0.995 ± 0.0036 | 0.9947 ± 0.005 |
| N#Cc1ccc2[nH]c(O)c(-c3ccc(CN4CCOCC4)cn3)c2c1 | 1.11 ± 0.021 | 1.24 ± 0.021 | 1.053 ± 0.0058 | 1.11 ± 0.023 | 1.02 ± 0.011 | 1.05 ± 0.015 |
| CN1CC2c3ccccc3Oc3ccc(Cl)cc3C2C1 (centres undefined) [Asenapine] | 1.002 ± 0.0072 | 1.02 ± 0.024 | 1.01 ± 0.011 | 1.01 ± 0.028 | 0.995 ± 0.0087 | 1 ± 0.0092 |
| CN(C)CCC(c1ccc(Br)cc1)c1ccccn1 (racemic) [(±)-Brompheniramine maleate] | 1.001 ± 0.0081 | 1.03 ± 0.017 | 1.013 ± 0.0058 | 1.04 ± 0.014 | 1.013 ± 0.0058 | 1.02 ± 0.01 |
| CC(C)C[C@H](NP(=O)(O)O[C@H]1O[C@H](C)[C@@H](O)[C@H](O)[C@@H]1O)C(=O)N[C@@H](Cc1c[nH]c2ccccc12)C(=O)O [Phosphoramidon disodium] | 0.9937 ± 0.0061 | 1.01 ± 0.02 | 1.01 ± 0.016 | 0.999 ± 0.011 | 0.991 ± 0.0044 | 0.9847 ± 0.0081 |
| S=C(S)OC1CC2CC1C1CCCC21 [D-609 potassium] | 1.02 ± 0.01 | 1.03 ± 0.017 | 1.04 ± 0.02 | 1.04 ± 0.01 | 1.03 ± 0.011 | 1.03 |
| Cn1c(=O)c2nc[nH]c2n(C)c1=O [Theophylline] | 1.001 ± 0.0085 | 1.01 ± 0.01 | 1.02 ± 0.021 | 0.9943 ± 0.0049 | 0.99 ± 0.0087 | 0.9907 ± 0.0038 |
| O=C1OC(=O)[C@H]2[C@@H]1[C@@H]1CC[C@H]2O1 [Norcantharidin] | 1.007 ± 0.0058 | 1.03 ± 0.02 | 1.02 ± 0.011 | 0.924 ± 0.23 | 0.9903 ± 0.0011 | 1 ± 0.022 |
| O=C(OCCN1CCOCC1)C1(c2ccccc2)CCCCC1 | 1.01 ± 0.011 | 1.03 ± 0.088 | 1.02 ± 0.015 | 0.891 ± 0.21 | 1.017 ± 0.0058 | 1.03 ± 0.011 |
| O=C(Cc1ccc(-c2ccc(OCCN3CCOCC3)cc2)cn1)NCc1ccccc1 | 0.235 ± 0.021 | 0.258 ± 0.015 | 0.464 ± 0.041 | 0.518 ± 0.077 | 0.0379 ± 0.0028 | 0.0359 ± 0.0039 |
| Cc1ccc(-n2nc(C(C)(C)C)cc2NC(=O)Nc2ccc(OCCN3CCOCC3)c3ccccc23)cc1 [BIRB 796 (Doramapimod)] | 0.806 ± 0.012 | 0.826 ± 0.03 | 0.775 ± 0.019 | 0.816 ± 0.034 | 0.995 ± 0.005 | 1.017 ± 0.0058 |
| CCS(=O)(=O)Nc1ccc2[nH]c(O)c(C(=Nc3ccc(CN4CCCCC4)cc3)c3ccccc3)c2c1 [Hesperadin] | 0.435 ± 0.035 | 0.396 ± 0.068 | 0.419 ± 0.087 | 0.51 ± 0.08 | 0.371 ± 0.08 | 0.218 ± 0.035 |
| CC(C)C[C@H](NC(=O)[C@H](CCc1ccccc1)NC(=O)CN1CCOCC1)C(=O)N[C@@H](Cc1ccccc1)C(=O)N[C@@H](CC(C)C)C(=O)[C@@]1(C)CO1 [Carfilzomib] | 0.0119 ± 0.0019 | 0.198 ± 0.017 | 0.652 ± 0.035 | 0.986 ± 0.013 | 0.00203 ± 0.0017 | 0.0026 ± 0.00057 |
| CC(C)C[C@H](NC(=O)[C@H](CCc1ccccc1)NC(=O)CN1CCOCC1)C(=O)N[C@@H](Cc1ccccc1)C(=O)N[C@@H](CC(C)C)C(=O)[C@@]1(C)CO1 [Carfilzomib (PR-171)] | 0.0181 ± 0.0047 | 0.000755 ± 0.00097 | 0.777 ± 0.051 | 0.12 ± 0.025 | 0.0054 ± 0.0013 | -0.000926 ± 0.0006 |
| CCCCCCCCCC(=O)NC(CN1CCOCC1)[C@H](O)c1ccccc1 (mixture of isomers) | 1.01 | 0.9997 ± 0.0096 | 1.02 ± 0.026 | 1.01 ± 0.024 | 1.01 | 0.997 ± 0.014 |
| CNC(=N)NCCC[C@H](N)C(=O)O [NG-Monomethyl-L-arginine acetate] | 1.001 ± 0.009 | 0.985 ± 0.022 | 1.001 ± 0.0081 | 0.879 ± 0.24 | 0.9883 ± 0.0097 | 0.991 ± 0.0079 |
| S=C=Nc1cccc(NC(=S)NCCCCNC(=S)Nc2cccc(N=C=S)c2)c1 | 1.04 ± 0.04 | 1.05 ± 0.015 | 1.02 ± 0.033 | 1.04 ± 0.032 | 1.017 ± 0.0058 | 1.003 ± 0.0058 |
| CCc1cccc(N(C)C(=N)Nc2cccc3ccccc23)c1 | 0.999 ± 0.027 | 0.918 ± 0.012 | 1.006 ± 0.0069 | 0.967 ± 0.013 | 1.003 ± 0.0064 | 1.01 ± 0.01 |
| COc1ccc2c(c1)c(CC(=O)O)c(C)n2Cc1ccc(F)cc1 [1-(4-Fluorobenzyl)-5-methoxy-2-methylindole-3-acetic acid] | 0.987 ± 0.014 | 0.977 ± 0.017 | 0.983 ± 0.028 | 0.982 ± 0.013 | 0.9717 ± 0.0076 | 0.974 ± 0.0027 |
| CCn1nnc2c(N3CCOCC3)nc(-c3ccc(NC(=O)Nc4ccc(C(=O)N5CCN(C)CC5)cc4)cc3)nc21 | 0.201 ± 0.0067 | 0.375 ± 0.015 | 0.287 ± 0.01 | 0.543 ± 0.024 | 0.077 ± 0.01 | 0.22 ± 0.016 |
| CN(C)C1CCN(C(=O)c2ccc(NC(=O)Nc3ccc(-c4nc(N5CCOCC5)nc(N5CCOCC5)n4)cc3)cc2)CC1 | 0.231 ± 0.011 | 0.105 ± 0.0056 | 0.311 ± 0.026 | 0.147 ± 0.012 | 0.0929 ± 0.0075 | 0.0212 ± 0.0032 |
| COC(=O)Nc1ccc(-c2nc(N3CCOCC3)c3cnn(C4CCN(C(=O)OC)CC4)c3n2)cc1 | 0.505 ± 0.038 | 0.753 ± 0.013 | 0.563 ± 0.029 | 0.769 ± 0.067 | 0.476 ± 0.02 | 0.924 ± 0.015 |
| C=CS(=O)(=O)NC1CCN(C(=O)CNc2cc(I)c(Cl)cc2OC)CC1 [K-Ras(G12C) inhibitor 9] | 1.03 ± 0.01 | 1.07 ± 0.029 | 1.04 | 1.04 ± 0.025 | 0.993 ± 0.0036 | 0.996 ± 0.014 |
